PubChem BioAssay (EPA / NIEHS)
Activity calls are given as the source filed them. The calls were made as follows: active = hit-call score of the fitted dose curve at least 0.9, where 1 is the maximum; inactive = score below 0.9.

Assay: CEETOX_H295R_CORTIC: CeeTox H295R High-throughput Steroidogenesis Assay for Corticosterone (CORTIC) (AID 2283437);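 also: corticosterone secreted into medium quantified by mass spectrometry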
Conditions: actives raise or lower the signal
Procedure: CEETOX_H295R is a cell-based, multiplexed-readout assay that uses H295R, a human adrenal gland cell line, with measurements taken at 48 hours after chemical dosing in a 96-well plate.CEETOX_H295R_CORTIC is one of 23 assay component(s) measured or calculated from the CEETOX_H295R assay. It is designed to make measurements of hormone induction, a form of inducible reporter, as detected with absorbance signals by HPLC-MS-MS technology.Data from the assay component CEETOX_H295R_CORTIC was analyzed into 1 assay endpoint. This assay endpoint, CEETOX_H295R_CORTIC, was analyzed with bidirectional fitting relative to DMSO as the negative control and baseline of activity. Using a type of inducible reporter, gain or loss-of-signal activity using HPLC-MS-MS was used to understand synthesis of Corticosterone in H295R cell line at 48hr of chemical exposure. To generalize the intended target to other relatable targets, this assay endpoint is annotated to the steroid hormone intended target family, where the subfamily is glucocorticoids.
Cell culture and media preparation procedures were conducted in accordance with OECD Test No. 456 guidelines, with minor modifications. H295R cells (ATCC CRL-2128) were expanded for 5 passages and frozen in batches in liquid nitrogen. Prior to the steroidogenesis assay, H295R cells were thawed and passed at least 4 times. The maximum passage was 10. Cells were maintained in a 1:1 mixture of DMEM/F12 supplemented with 5ml/L ITS+ Premix (BD Bioscience) and 12.5 ml/L Nu-Serum (BD Bioscience). After seeding cells into 96-well plates at 50-60% confluency, cells were allowed to adhere overnight. Prior to chemical testing, culture medium was replaced with 175 uL medium containing 10 uM forskolin to stimulate steroidogenesis for 48 hours. Following prestimulation, forskolin medium was replaced with medium containing test chemical solubilized in DMSO (ensuring a final concentration of 0.1% DMSO). Test chemicals were incubated for 48 hours, then the medium was removed and split into 2 vials containing approximately 75uL each, and stored at -80 C prior to hormone analysis. For steroid quantification, media samples were shipped to OpAns, LLC (Durham, NC) on dry ice, and samples were thawed to room temperature prior to liquid-liquid extraction. Steroid hormones were extracted from media samples using methyl tertbutyl ether (MTBE). An extra derivatization with dansyl chloride was included for estrogen (estrone and estradiol) detection only. Steroid hormones were separated by HPLC, eluted using a reverse phase C18 gradient with electrospray positive ionization, followed by quantification by tandem mass spectrometry (MS/MS). Data were acquired on a MassHunter Workstation Acquisition version B03.01 (Agilent Technologies, Inc.) and processed using MassHunter Quantitative Analysis for QQQ. Accuracy was determined for each hormone analyte from 3 standards to determine upper and lower limits of quantification (ULOQ and LLOQ, respectively) using a 7-point standard curve. Precision and accuracy of the extraction and quantification methods were calculated as the percent relative standard deviation (%RSD) of the spiked standards and percent spiked standard recovered, respectively. […] Test medium was removed following chemical exposure, and cell viability was evaluated in the same wells by MTT. MTT procedures were as follows: after removal of test medium, 500 uL of 0.5 mg/ml of 3-[4,5-dimethylthiazol-2-y]2,5-diphenyltetrazoliumbromide solution was added to the cells. Following a 4-hour incubation at 37 C and 5% CO2 to allow formazan-crystal formation, the MTT solution was removed and blue formazan salt crystals were solubilized using 500uL anhydrous isopropanol with shaking for 20 minutes. Absorbance was read at 570 and 650nm using a Packard Fusion microplate reader. Background correction of absorbance units was used to determine percent change relative to controls. […]

SMILES	outcome	AC50
C[C@@H](Oc1ccc(CNC(=O)c2cccnc2Oc2ccc3c(c2)OCO3)c(F)c1)C(=O)O	inactive	
CCN(CC)C(=S)SSC(=S)N(CC)CC	inactive	
CCCCCCCCN(C)C	inactive	
C=CCc1cc(S(=O)(=O)c2ccc(O)c(CC=C)c2)ccc1O		0.0971 µM (active)
COc1cc2c(c(OC)c1OC)-c1ccc(OC)c(=O)cc1[C@@H](NC(C)=O)CC2	inactive	
C[C@]12C=CC(=O)C=C1CC[C@H]1[C@@H]3C[C@@H](O)[C@](O)(C(=O)CO)[C@@]3(C)C[C@H](O)[C@@]12F		19.8 µM (active)
CCCCC(CC)C(=O)OCCOCCOCCOC(=O)C(CC)CCCC (stereo not drawn)	inactive	
CCCOc1ccc(S(=O)(=O)N2CCN(CC)CC2)cc1-c1nc2c(CC)n(Cc3ccccn3)nc2c(=O)[nH]1	inactive	
CC[C@H](C)C(=O)O[C@H]1C[C@H](O)C=C2C=C[C@H](C)[C@H](CC[C@@H](O)C[C@@H](O)CC(=O)O)[C@H]21		6.77 µM (active)
c1ccc2c(c1)-c1cccc3c1c-2cc1ccccc13	inactive	
CC(C)c1nnc2ccc(-c3ocnc3-c3cc(F)ccc3F)cn12	inactive	
Nc1ccn([C@@H]2O[C@H](CO)[C@@H](O)[C@@H]2O)c(=O)n1	inactive	
CCn1nc(C)c2c1C(=O)NCC(c1ccc(O)cc1)=N2	inactive	
